About 7,900 targets were measured; listed, in parts, are those with a hit and a random draw of the rest. About 0.6% of all pairs of compound and target were hits. Values without a mark were called inactive.
Columns and labels:
Assay in all cases: log2 fold change, soluble protein after heating vs DMSO (PISA); higher = thermal stabilisation; K562 cells, 10 uM, 30 min; active = over 0.2 and 3.5 SD of the protein, either way, in both replicates (recomputed)
[1] = compound: C1COCCN1CCN2C3=CC=CC=C3N=C2NC(=O)C4=CC(=CC=C4)[N+](=O)[O-] [IRAK-1-4 Inhibitor I]
Outline: (§1)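 K562 cells at 2×10^6 cells/mL were treated with 10 μM compound for 30 min. Aliquots were heated for 3 min across 48°C-58°C, pooled, and extracted in PBS with 0.5% NP-40 at 4°C; soluble protein was the supernatant after 21,000xg for 90 min. Soluble protein was quantified by TMTpro 16plex LC-MS/MS with channel sums equalised, and reported as log2 fold change in thermal stability against DMSO controls, with values from duplicates.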

[2] = compound: C=CC(=O)N1CCC[C@@H](n2nc(-c3ccc(Oc4ccccc4)cc3)c3c(N)ncnc32)C1 [ibrutinib]
Outline: as §1

[3] = compound: CC(=O)c1cnc2ccc(-c3cc(Cl)c(O)c(Cl)c3)nc2c1N[C@H]1CC[C@H](CN(C)C)CC1
Outline: as §1

[4] = compound: CC(C)(C)Cn1c(N)nc2ccc(-c3[nH]c(C(C)(C)C)nc3-c3ccc(F)cc3)nc21 [ralimetinib]
Outline: as §1

[5] = compound: CC(C)(O)CC(=O)NCCn1ccc2ncnc(Nc3ccc(Oc4cccc(C(F)(F)F)c4)c(Cl)c3)c21
Outline: as §1

[6] = compound: CC(C)C1=C2N=C(C=C(N2N=C1)NCC3=CC=CC=C3)NCCCCCCN
Outline: as §1

[7] = compound: CC(C)C[C@@H](C=O)NC(=O)[C@H](CC(C)C)NC(=O)[C@H](CC(C)C)NC(=O)OCc1ccccc1
Outline: as §1

[8] = compound: CC(C)N(C[C@H]1O[C@@H](n2cnc3c(N)ncnc32)[C@H](O)[C@@H]1O)[C@H]1C[C@@H](CCc2nc3cc(C(C)(C)C)ccc3[nH]2)C1 [pinometostat]
Outline: as §1

[9] = compound: CC1=C(C(CC(=O)N1)C2=CC=C(C=C2)C(F)(F)F)C(=O)NC3=C(C=C4C(=C3)C=NN4)F
Outline: as §1

[10] = compound: CC1=C(C2=C(C=C1)C(=O)C3=CC=CC=C3N2CCCN)C
Outline: as §1

[11] = compound: CC1=C(C=C(C=C1)NC(=O)C2=CC(=CC=C2)C(C)(C)C#N)NC3=CC4=C(C=C3)N=CN(C4=O)C
Outline: as §1

[12] = compound: CC1=C(C=C(C=C1)NC(=O)C2=CC(=CC=C2)N(C)C)NC(=O)C3=CC=C(C=C3)O
Outline: as §1

[13] = compound: CC1=CC=C(C=C1)SC2=C3C=C(SC3=CN=C2)C(=O)N
Outline: as §1

[14] = compound: CC1=NC(=CC=C1)C2=C(N=C(N2)C(C)(C)C)C3=CC4=NC=CN=C4C=C3
Outline: as §1

[15] = compound: CCCCN(Cc1ccc(C(=O)NO)cc1)C(=O)Nc1ccccc1 [Nexturastat A]
Outline: as §1

[16] = compound: CCCS(=O)(=O)Nc1ccc(F)c(C(=O)c2c[nH]c3ncc(-c4ccc(Cl)cc4)cc23)c1F [vemurafenib]
Outline: as §1

[17] = compound: CCCS(=O)(=O)Nc1ccc(F)c(C(=O)c2c[nH]c3ncc(Cl)cc23)c1F
Outline: as §1

[18] = compound: CCCc1cc(C)[nH]c(=O)c1CNC(=O)c1cc(-c2ccnc(N3CCN(C)CC3)c2)cc2c1cnn2C(C)C
Outline: as §1

[19] = compound: CCN(CC)Cc1ccc2cc(COC(=O)Nc3ccc(C(=O)NO)cc3)ccc2c1 [givinostat]
Outline: as §1

[20] = compound: CCN(CCCOc1ccc2c(Nc3cc(CC(=O)Nc4cccc(F)c4)[nH]n3)ncnc2c1)CCOP(=O)(O)O [barasertib]
Outline: as §1

UniProt Q9NR45, sequence (Q9NR45 whole entry, looked up): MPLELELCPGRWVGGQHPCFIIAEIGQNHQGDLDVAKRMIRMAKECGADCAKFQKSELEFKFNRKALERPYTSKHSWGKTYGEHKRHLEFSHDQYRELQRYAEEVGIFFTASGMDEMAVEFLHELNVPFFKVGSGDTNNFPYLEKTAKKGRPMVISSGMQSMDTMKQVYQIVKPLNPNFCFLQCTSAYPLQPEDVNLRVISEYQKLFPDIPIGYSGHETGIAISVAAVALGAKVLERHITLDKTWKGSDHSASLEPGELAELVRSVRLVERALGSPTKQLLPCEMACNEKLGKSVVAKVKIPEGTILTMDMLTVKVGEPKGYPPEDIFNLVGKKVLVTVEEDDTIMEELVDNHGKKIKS
UniProt Q96BN8, sequence (Q96BN8 whole entry, looked up): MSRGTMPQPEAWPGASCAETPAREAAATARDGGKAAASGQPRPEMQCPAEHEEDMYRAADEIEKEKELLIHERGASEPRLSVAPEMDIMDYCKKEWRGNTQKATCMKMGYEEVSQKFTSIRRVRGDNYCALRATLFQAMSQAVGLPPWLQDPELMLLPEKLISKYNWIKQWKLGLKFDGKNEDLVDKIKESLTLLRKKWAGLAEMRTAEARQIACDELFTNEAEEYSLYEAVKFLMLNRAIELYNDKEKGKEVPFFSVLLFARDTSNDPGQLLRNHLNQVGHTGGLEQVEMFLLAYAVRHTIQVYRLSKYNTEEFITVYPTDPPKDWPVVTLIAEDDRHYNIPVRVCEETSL
UniProt Q92692, sequence (Q92692 whole entry, looked up): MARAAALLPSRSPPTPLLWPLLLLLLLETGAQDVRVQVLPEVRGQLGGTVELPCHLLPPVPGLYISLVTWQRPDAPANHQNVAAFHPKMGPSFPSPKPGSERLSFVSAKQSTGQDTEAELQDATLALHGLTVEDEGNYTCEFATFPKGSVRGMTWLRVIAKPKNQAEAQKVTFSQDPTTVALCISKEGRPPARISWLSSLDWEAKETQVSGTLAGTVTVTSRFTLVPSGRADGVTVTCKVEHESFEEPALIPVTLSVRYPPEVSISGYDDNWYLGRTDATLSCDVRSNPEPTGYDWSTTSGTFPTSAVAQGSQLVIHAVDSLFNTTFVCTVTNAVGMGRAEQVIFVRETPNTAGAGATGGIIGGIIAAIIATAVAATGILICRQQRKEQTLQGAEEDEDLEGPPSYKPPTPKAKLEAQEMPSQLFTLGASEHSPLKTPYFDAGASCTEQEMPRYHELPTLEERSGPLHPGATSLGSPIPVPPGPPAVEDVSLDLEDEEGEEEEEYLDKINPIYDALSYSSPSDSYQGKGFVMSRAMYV
UniProt Q13423, sequence (Q13423 whole entry, looked up): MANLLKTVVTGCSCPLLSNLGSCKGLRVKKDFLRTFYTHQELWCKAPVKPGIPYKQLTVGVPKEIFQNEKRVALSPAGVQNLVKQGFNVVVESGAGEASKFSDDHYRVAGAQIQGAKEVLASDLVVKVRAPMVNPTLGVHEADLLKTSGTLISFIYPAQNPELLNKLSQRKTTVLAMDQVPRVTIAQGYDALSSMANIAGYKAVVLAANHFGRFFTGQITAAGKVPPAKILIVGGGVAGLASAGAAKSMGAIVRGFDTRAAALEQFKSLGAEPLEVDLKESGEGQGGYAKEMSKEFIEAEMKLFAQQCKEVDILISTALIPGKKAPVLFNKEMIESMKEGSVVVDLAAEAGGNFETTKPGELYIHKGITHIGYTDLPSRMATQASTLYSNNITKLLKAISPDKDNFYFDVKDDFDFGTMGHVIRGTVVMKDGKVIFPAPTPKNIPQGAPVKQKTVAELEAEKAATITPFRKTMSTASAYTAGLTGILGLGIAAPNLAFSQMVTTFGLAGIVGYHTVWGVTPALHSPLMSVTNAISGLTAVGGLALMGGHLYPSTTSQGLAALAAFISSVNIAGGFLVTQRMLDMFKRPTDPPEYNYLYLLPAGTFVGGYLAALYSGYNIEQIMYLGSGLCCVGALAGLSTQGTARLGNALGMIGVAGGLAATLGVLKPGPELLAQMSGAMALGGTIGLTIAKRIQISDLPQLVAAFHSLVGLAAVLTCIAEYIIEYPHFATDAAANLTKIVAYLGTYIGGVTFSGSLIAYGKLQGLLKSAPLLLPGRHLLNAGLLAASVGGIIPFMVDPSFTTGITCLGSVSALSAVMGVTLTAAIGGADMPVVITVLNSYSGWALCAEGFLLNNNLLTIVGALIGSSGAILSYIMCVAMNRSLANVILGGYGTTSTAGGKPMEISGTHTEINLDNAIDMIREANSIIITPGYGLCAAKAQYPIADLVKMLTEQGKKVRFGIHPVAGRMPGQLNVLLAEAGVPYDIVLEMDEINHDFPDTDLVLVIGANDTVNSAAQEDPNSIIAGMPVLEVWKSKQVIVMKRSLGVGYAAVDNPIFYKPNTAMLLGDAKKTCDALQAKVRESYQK
UniProt P30419, sequence (P30419 whole entry, looked up): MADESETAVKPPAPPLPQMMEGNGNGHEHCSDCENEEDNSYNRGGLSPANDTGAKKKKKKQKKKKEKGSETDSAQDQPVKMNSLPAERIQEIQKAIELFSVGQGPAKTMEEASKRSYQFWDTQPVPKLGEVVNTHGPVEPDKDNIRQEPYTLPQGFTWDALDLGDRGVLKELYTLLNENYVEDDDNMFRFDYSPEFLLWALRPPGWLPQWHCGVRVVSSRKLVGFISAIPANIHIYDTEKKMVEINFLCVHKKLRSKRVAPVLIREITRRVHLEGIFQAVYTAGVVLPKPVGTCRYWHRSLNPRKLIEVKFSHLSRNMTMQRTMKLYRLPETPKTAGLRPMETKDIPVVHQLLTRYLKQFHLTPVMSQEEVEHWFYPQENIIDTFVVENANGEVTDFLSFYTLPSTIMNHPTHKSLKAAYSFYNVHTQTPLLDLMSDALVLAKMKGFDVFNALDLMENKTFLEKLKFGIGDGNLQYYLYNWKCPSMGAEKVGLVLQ
UniProt Q5TFE4, sequence (Q5TFE4 whole entry, looked up): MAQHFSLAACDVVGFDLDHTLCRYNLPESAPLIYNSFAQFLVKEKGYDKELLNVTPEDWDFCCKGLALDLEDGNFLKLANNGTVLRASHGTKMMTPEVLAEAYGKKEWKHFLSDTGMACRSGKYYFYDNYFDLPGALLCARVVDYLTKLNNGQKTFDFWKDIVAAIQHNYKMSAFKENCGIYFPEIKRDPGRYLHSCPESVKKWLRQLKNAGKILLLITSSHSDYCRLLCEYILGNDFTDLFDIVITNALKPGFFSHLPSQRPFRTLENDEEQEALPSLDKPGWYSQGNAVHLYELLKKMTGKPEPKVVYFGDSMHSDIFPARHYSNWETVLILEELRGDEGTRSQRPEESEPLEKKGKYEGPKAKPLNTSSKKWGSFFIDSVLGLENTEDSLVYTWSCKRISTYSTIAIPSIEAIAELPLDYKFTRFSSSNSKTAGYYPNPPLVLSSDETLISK
UniProt Q9Y314, sequence (Q9Y314 whole entry, looked up): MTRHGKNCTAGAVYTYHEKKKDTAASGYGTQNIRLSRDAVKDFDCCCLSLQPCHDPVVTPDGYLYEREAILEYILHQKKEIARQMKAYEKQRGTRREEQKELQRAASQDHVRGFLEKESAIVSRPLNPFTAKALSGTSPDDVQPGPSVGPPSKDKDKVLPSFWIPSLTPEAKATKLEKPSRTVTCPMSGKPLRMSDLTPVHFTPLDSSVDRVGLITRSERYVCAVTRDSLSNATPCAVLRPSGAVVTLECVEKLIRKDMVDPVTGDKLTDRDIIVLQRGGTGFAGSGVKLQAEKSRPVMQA
UniProt P15559, sequence (P15559 whole entry, looked up): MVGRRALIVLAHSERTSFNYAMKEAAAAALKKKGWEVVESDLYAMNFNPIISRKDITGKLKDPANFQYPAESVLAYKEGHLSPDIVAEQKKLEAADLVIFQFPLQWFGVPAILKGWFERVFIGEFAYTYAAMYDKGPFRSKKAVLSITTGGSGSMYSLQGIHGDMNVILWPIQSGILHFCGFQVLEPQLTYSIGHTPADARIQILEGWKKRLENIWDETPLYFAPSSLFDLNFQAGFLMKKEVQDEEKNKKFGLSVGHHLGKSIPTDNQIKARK

Target	log2 fold change [1]	log2 fold change [2]	log2 fold change [3]	log2 fold change [4]	log2 fold change [5]	log2 fold change [6]	log2 fold change [7]	log2 fold change [8]	log2 fold change [9]	log2 fold change [10]	log2 fold change [11]	log2 fold change [12]	log2 fold change [13]	log2 fold change [14]	log2 fold change [15]	log2 fold change [16]	log2 fold change [17]	log2 fold change [18]	log2 fold change [19]	log2 fold change [20]
NANS (UniProt Q9NR45)	0.091	-0.034	-0.01	0.015	-0.043	-0.006	-0.036	0	0.033	0.065	0.063	-0.02	0.035	0.007	-0.196	-0.001	0.026	0.007	-0.025	0.01
NT5DC1 (UniProt Q5TFE4)	0.049	0.021	-0.039	-0.054	-0.019	0.02	-0.011	-0.024	-0.001	-0.022	0.149	-0.018	-0.019	0.021	-0.068	-0.001	-0.016	-0.003	0.004	-0.039
NOSIP (UniProt Q9Y314)	-0.401	-0.032	-0.033	-0.065	-0.135	-0.106	-0.039	0.085	-0.143	0.186	0.02	-0.2	0.032	0.012	0.149	0.247	0.168	0.047	0.14	0.197
NQO1 (UniProt P15559)	0.001	-0.053	0.044	0.001	-0.029	-0.035	-0.045	-0.02	-0.038	-0.01	0.075	-0.023	0.032	0.025	-0.049	0.027	-0.007	0.039	-0.01	0.036
OTULIN (UniProt Q96BN8)	0.021	-0.025	-0.003	-0.01	-0.059	-0.362 (active)	0.024	0.034	-0.02	0.008	0.03	0.002	0.035	0.015	-0.17	-0.023	0.171	-0.018	0.039	0.105
NNT (UniProt Q13423)	0.013	-0.018	-0.016	-0.099	-0.056	0.016	-0.053	-0.029	-0.022	0.037	0.02	-0.004	0.004	0.058	-0.091	0.025	0.016	-0.023	0.001	0.01
NMT1 (UniProt P30419)	0.023	0.028	0.017	0.017	-0.047	-0.053	0.008	0.037	0.009	-0.051	-0.012	-0.006	-0.012	0.021	-0.036	-0.013	0	0.023	-0.284 (active)	-0.015
NECTIN2 (UniProt Q92692)	0.025	0.02	-0.023	-0.035	-0.03	0.182	0.024	0.009	-0.015	0	-0.006	-0.026	0.037	-0.049	-0.117	0.016	0.019	0.005	-0.025	-0.024
